Bioassay records: PubChem BioAssay, National Center for Advancing Translational Sciences (NCATS)
p53 reactivation: qHTS assay for re-activators of p53 using a Luc reporter; H1299 p53-A138V BP100-luciferase reporter, luminescence, 24 h; Potency, µM (titrated, usually from 92.2 µM), actives largely listed as activators; hit rate 0.063% among 320,000; also: nearly all actives have a fitted effect of over 45% in size
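H1299 (p53-null), stable ts p53-A138V + BP100-Luc; 1000 cells/well, Opti-MEM/10% FBS; cpd 4 pt, 1:5; 24 h, 37 deg C, 5% CO2; detection reagent 10 min RT; luminescence.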
GLS inhibitor: qHTS for Inhibitors of Glutaminase (GLS) | GLS enzymatic activity, qHTS titration | Potency, µM (titrated, usually from 45.5 µM), hits mostly inhibitors | hit rate 0.21% among 410,000
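Read-out is an Amplex red fluorescence increase coupled through glutamate oxidase and HRP, measured before and after 30 min room-temperature incubation. hKGA is in 45 mM KH2PO4 (pH 8.2) with 0.02% Tween-20; glutamine added as 1mM solution.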
Tb PFK block: qHTS Assay to Find Inhibitors of T. brucei phosphofructokinase; T. brucei PFK, ADP-Glo luminescence; AID 485367, 2010; hit rate 0.17% among 330,000; ATP-dependent 6-phosphofructokinase (Trypanosoma brucei brucei), O15648; Potency, µM (doses to about 57.5 µM), usual class: inhibitors; also: nearly all actives have a fitted effect of over 60% in size
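Activity is normalized to no-enzyme wells (full inhibition) and 1.25 nM enzyme wells (no inhibition). Reaction: 0.5 mM F6P, 0.1 mM ATP, 45 min RT, ADP-Glo luminescence; concentration-response curves fitted and classed by quality.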
USP2a block: qHTS Assay for Inhibitors of Ubiquitin-specific Protease USP2a Using CHOP2 as the Reporter. USP2 core, Ub-CHOP2 coupled fluorogenic reporter, 485/531. Potency, µM (series often up to 38.3 µM), actives largely listed as inhibitors. Ubiquitin carboxyl-terminal hydrolase 2 (Homo sapiens), O75604. hit rate 0.01% among 330,000
Target sequence (O75604 whole entry, looked up): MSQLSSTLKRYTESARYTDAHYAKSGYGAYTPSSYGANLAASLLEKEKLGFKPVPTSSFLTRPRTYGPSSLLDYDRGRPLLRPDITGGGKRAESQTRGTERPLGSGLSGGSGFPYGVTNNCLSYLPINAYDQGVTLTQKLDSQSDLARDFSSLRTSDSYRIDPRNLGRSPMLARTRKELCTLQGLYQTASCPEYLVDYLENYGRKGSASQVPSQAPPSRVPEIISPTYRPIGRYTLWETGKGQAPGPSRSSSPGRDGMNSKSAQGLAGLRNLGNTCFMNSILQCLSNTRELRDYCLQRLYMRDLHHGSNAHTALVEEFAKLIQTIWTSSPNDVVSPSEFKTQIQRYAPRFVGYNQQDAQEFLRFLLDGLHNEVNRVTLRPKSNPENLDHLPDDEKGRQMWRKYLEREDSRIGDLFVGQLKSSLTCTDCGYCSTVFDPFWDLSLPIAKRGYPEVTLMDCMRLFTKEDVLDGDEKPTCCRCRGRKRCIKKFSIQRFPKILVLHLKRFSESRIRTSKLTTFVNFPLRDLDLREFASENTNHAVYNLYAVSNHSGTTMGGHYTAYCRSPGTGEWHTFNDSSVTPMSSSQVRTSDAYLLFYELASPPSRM
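Cell-free coupled assay: 10nM USP2 core preincubated 30min RT with compound in Tris-HCl pH 8.0/CaCl2/CHAPS buffer, then 25nM Ub-CHOP2 and 25nM reporter substrate; fluorescence (Ex 485/Em 531) read after 60min RT, normalized to NEM inhibition, concentration-response curves fitted.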
Numbers stand for hits; ! = not confirmed by another sample. Sampled rows, rich in hits. Any-hit rate of the full collection: about 0.39%. Calls follow the shape of the dose curve; as a rule, active = well fitted curve in the direction sought with a large enough effect; inconclusive = small, poorly fitted or top-dose-only effect, or another doubt; inactive = no such curve, though single readings can be large; an effect the other way counts as inactive or inconclusive.

What do the screens show for `O=C(CC1SC(=O)N(c2ccccc2)C1=O)Nc1ccccc1` (stereo not given)?
p53 reactivation: inconclusive; GLS inhibitor: inactive; Tb PFK block: inactive; USP2a block: inactive

Results for O=C(/C=C/Nc1ccc(F)cc1)c1ccco1 ?
p53 reactivation: 45µM; GLS inhibitor: inactive; Tb PFK block: inactive; USP2a block: inactive

What do the screens show for `C=C(C)C(=O)Nc1ccc(OC(F)(F)C(F)F)c(NC(=O)C(=C)C)c1`?
p53 reactivation: inactive; GLS inhibitor: 13µM; Tb PFK block: inconclusive; USP2a block: inactive

What do the screens show for `Cn1c(NCCCN2CCOCC2)nc2c1c(=O)n(Cc1ccc(Cl)cc1Cl)c(=O)n2C`?
p53 reactivation: inactive; GLS inhibitor: 2.5µM; Tb PFK block: inactive; USP2a block: inactive

How did O=C(c1ccc(CS(=O)c2ccccc2Cl)o1)N1CCN(c2ccccc2F)CC1 (stereo not given) do in these assays?
GLS inhibitor: inactive

What do the screens show for `COc1ccccc1N1C(=O)C=C(Sc2nc(C)cc(C)n2)C1=O`?
p53 reactivation: inactive; GLS inhibitor: 7.9µM; Tb PFK block: inactive; USP2a block: inactive

How did O=C(O)c1cc(-c2ccccc2)nn1Cc1ccccc1 do in these assays?
GLS inhibitor: inactive

Results for Cc1cccc(N2CCN(c3nc4ccccc4c4nnc(C)n34)CC2)c1C ?
GLS inhibitor: inactive

Results for Cc1cccc(N2CCN(S(=O)(=O)c3ccc(-c4cnc(C5CC5)o4)cc3)CC2)c1C ?
GLS inhibitor: inactive

How did CC(C)N1CCc2c(sc(N)c2C#N)C1 do in these assays?
p53 reactivation: inactive; GLS inhibitor: 14µM; Tb PFK block: inactive; USP2a block: inactive

What do the screens show for `Cn1c(N=Nc2ccccc2)nc2ccccc21`?
GLS inhibitor: inactive; Tb PFK block: 12µM; USP2a block: inactive

What do the screens show for `O=C(NCCc1ccccc1)C(=O)NCC(c1cccnc1)N1CCN(c2ccccc2)CC1` (stereo not given)?
GLS inhibitor: inactive

Results for COc1ccc(C(=O)CN2C(=O)N(c3cc(C)cc(C)c3)S(=O)(=O)c3ccccc32)cc1 ?
GLS inhibitor: inactive

How did Cc1ccccc1CNC(=O)Cn1ncn2nc(-c3cccs3)cc2c1=O do in these assays?
GLS inhibitor: inactive

What do the screens show for `Oc1ccc(NCc2cccs2)cc1`?
p53 reactivation: inactive; GLS inhibitor: 11µM; Tb PFK block: inactive; USP2a block: inactive

How did C=Cc1ccc(Cn2c(C(=O)O)c(CNCc3ccc(F)cc3)c3ccc(C)cc32)cc1 do in these assays?
GLS inhibitor: inactive

What do the screens show for `N#Cc1ccc(CSc2nnc(NC(=O)c3ccc4ncsc4c3)s2)cc1`?
p53 reactivation: inactive; GLS inhibitor: 4µM; Tb PFK block: inconclusive; USP2a block: inactive

What do the screens show for `Cc1ccc(C)c(N2CCN(C(=O)C(C)n3nc(C)c4sc5ccccc5c4c3=O)CC2)c1` (stereo not given)?
GLS inhibitor: inactive

Results for CCOC(=O)Cc1csc(N/N=C/c2ccccc2)n1 ?
p53 reactivation: inactive; GLS inhibitor: inactive; Tb PFK block: inactive; USP2a block: inactive

How did Cc1ccccc1C(=O)Nc1ccccc1NC(=O)c1ccccc1Br do in these assays?
p53 reactivation: inactive; GLS inhibitor: inactive; Tb PFK block: inactive; USP2a block: inactive

What do the screens show for `C[c-]1[c-](C)[c-](C)[c-](C)[c-]1C.[Fe].c1cc2nccc(N3CCCC3)[c-]2c1` (stereo not given)?
p53 reactivation: inactive; GLS inhibitor: 13µM!; Tb PFK block: inactive; USP2a block: inconclusive

What do the screens show for `CCCCN(C)c1ncnc2c1cnn2-c1cccc(Cl)c1`?
GLS inhibitor: inactive

Results for CC1=NN(c2ccc(C(=O)O)c(N)c2)C(=O)C1 ?
p53 reactivation: inactive; GLS inhibitor: inconclusive; Tb PFK block: inactive; USP2a block: inactive

Results for CC(C)c1ccc(S(=O)(=O)c2nnn3c2nc(N2CCOCC2)c2sccc23)cc1 ?
GLS inhibitor: inactive

How did COc1ccc(Nc2ccccc2N)cc1 do in these assays?
p53 reactivation: inactive; GLS inhibitor: 10µM; Tb PFK block: inactive; USP2a block: inactive

How did Cn1cccc1CNC(=O)Nc1ccccc1 do in these assays?
p53 reactivation: inactive; GLS inhibitor: inactive; Tb PFK block: inactive; USP2a block: inactive

Results for Cc1ccc(C(=O)Nc2ncccc2C)o1 ?
GLS inhibitor: inactive

How did CCC(C)C(=O)OC1CCC=C2C=CC(C)C(CCC3CC(O)CC(=O)O3)[C@@H]21 (stereo not given in full) do in these assays?
GLS inhibitor: inactive

Results for O=C(ONC(=O)C1C2C=CC(C2)C1C(=O)NOC(=O)c1ccccc1)c1ccccc1 (stereo not given) ?
GLS inhibitor: 13µM

What do the screens show for `CCOc1ccc(CCNC(=O)Cc2ccc(NC(=O)N3CCSc4ncccc43)cc2)cc1`?
GLS inhibitor: inactive

Results for CCOc1ccc(NC(=O)CSc2nccn2C)cc1 ?
p53 reactivation: 45µM; GLS inhibitor: inactive; Tb PFK block: inactive; USP2a block: inactive

Results for CCc1cnc2c(c1SCC(=O)c1ccc(Cl)cc1)c(=O)n(C)c(=O)n2C ?
GLS inhibitor: inactive

Results for O=C1/C(=C/c2ccc(O)cc2)COc2ccccc21 ?
p53 reactivation: 40µM; GLS inhibitor: inactive; Tb PFK block: inactive; USP2a block: inactive

What do the screens show for `COc1cc(/C=C(\C#N)c2[nH]nc(N)c2C#N)cc(OC)c1O`?
p53 reactivation: inactive; GLS inhibitor: 10µM; Tb PFK block: inactive; USP2a block: inactive

Results for CC1=C/C(=C\c2ccc(Br)o2)C(=O)O1 ?
p53 reactivation: inactive; GLS inhibitor: 11µM; Tb PFK block: inconclusive; USP2a block: inactive

Results for COc1ccccc1-c1ccc(/C=C2/C=C(C)OC2=O)o1 ?
p53 reactivation: inactive; GLS inhibitor: inactive; Tb PFK block: inactive; USP2a block: inactive

What do the screens show for `COC(=O)c1c(C)cc(O)c(C=O)c1O`?
GLS inhibitor: inactive

What do the screens show for `CN(CCC#N)C(=O)COC(=O)c1c2c(nc3ccccc13)/C(=C\c1ccco1)CC2`?
GLS inhibitor: 11µM

Results for COc1cccc(C(=O)NC2CC3CCCC(C2)N3CC(=O)Nc2ccc(N(C)C)cc2)c1 (stereo not given) ?
p53 reactivation: inactive; GLS inhibitor: inactive; Tb PFK block: inactive; USP2a block: inactive
